Assay results taken from the supplement of paper PMC8728848.
The sample as a whole holds a higher share of the strongest signals than the screen did.

How the values were obtained:
Test in all cases: glycan array binding signal (z-score within array); higher = stronger binding
Settings in all cases: glycan notation: IUPAC condensed, linker removed
[1] = biological target: Fuc(a1-2)Gal(b1-3)GalNAc(a1-3)[Fuc(a1-2)]Gal(b1-4)Glc
Method in brief: (§1)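 Columns mapping to the same glycan were averaged after glycan names were converted to IUPAC-condensed notation. The data come from 3228 arrays in the Consortium for Functional Glycomics database, limited to those with an available protein sequence. Binding is reported as a within-array Z-score averaged across arrays of one protein sequence and across linkers.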

[2] = biological target: Fuc(a1-2)Gal(b1-3)GalNAc(b1-4)[Neu5Ac(a2-3)]Gal(b1-4)Glc
Method in brief: as §1

[3] = biological target: Fuc(a1-2)Gal(b1-3)GlcNAc(b1-3)[Neu5Ac(a2-6)Gal(b1-4)GlcNAc(b1-6)]Gal(b1-4)Glc
Method in brief: as §1

[4] = biological target: Fuc(a1-2)Gal(b1-4)GlcNAc
Method in brief: as §1

[5] = biological target: Fuc(a1-2)[Gal(a1-3)]Gal(b1-3)GlcNAc(b1-6)GalNAc
Method in brief: as §1

[6] = biological target: Fuc(a1-2)[Gal(a1-4)]Gal(b1-4)GlcNAc
Method in brief: as §1

[7] = biological target: Fuc(a1-2)[GalNAc(a1-3)]Gal(b1-3)GlcNAc(b1-6)GalNAc
Method in brief: as §1

[8] = biological target: Fuc(a1-2)[GalNAc(a1-3)]Gal(b1-4)GlcNAc
Method in brief: as §1

[9] = biological target: Fuc(a1-2)[GalNAc(a1-3)]Gal(b1-4)GlcNAc(b1-3)Gal(b1-4)GlcNAc
Method in brief: as §1

[10] = biological target: Fuc(a1-2)[GalNAc(a1-3)]Gal(b1-4)GlcNAc(b1-6)GalNAc
Method in brief: as §1

[11] = biological target: Gal(a1-3)Gal(b1-3)GlcNAc
Method in brief: as §1

[12] = biological target: Gal(a1-3)Gal(b1-3)[Fuc(a1-4)]GlcNAc(b1-2)Man(a1-3)[Gal(a1-3)Gal(b1-3)[Fuc(a1-4)]GlcNAc(b1-2)Man(a1-6)]Man(b1-4)GlcNAc(b1-4)GlcNAc
Method in brief: as §1

[13] = biological target: Gal(a1-3)Gal(b1-4)[Fuc(a1-3)]GlcNAc(b1-2)Man(a1-3)[Gal(a1-3)Gal(b1-4)[Fuc(a1-3)]GlcNAc(b1-2)Man(a1-6)]Man(b1-4)GlcNAc(b1-4)GlcNAc
Method in brief: as §1

[14] = biological target: Gal(a1-4)Gal(b1-4)GlcNAc(b1-2)Man(a1-3)[Gal(a1-4)Gal(b1-4)GlcNAc(b1-2)Man(a1-6)]Man(b1-4)GlcNAc(b1-4)GlcNAc
Method in brief: as §1

[15] = biological target: Gal(b1-3)GlcNAc(a1-6)Gal(b1-4)GlcNAc
Method in brief: as §1

[16] = biological target: Gal(b1-3)GlcNAc(b1-2)Man(a1-3)[Gal(b1-3)GlcNAc(b1-2)Man(a1-6)]Man(b1-4)GlcNAc(b1-4)[Fuc(a1-6)]GlcNAc
Method in brief: as §1

[17] = biological target: Gal(b1-3)GlcNAc(b1-3)Gal(b1-4)[Fuc(a1-3)]GlcNAc
Method in brief: as §1

[18] = biological target: Gal(b1-3)[Fuc(a1-4)]GlcNAc(b1-2)Man
Method in brief: as §1

[19] = biological target: Gal(b1-4)GlcNAc(b1-2)Man(a1-3)Man(b1-4)GlcNAc(b1-4)GlcNAc
Method in brief: as §1

[20] = biological target: Gal(b1-4)GlcNAc(b1-2)[Gal(b1-4)GlcNAc(b1-4)]Man(a1-3)[GlcNAc(b1-4)][Gal(b1-4)GlcNAc(b1-2)Man(a1-6)]Man(b1-4)GlcNAc(b1-4)GlcNAc
Method in brief: as §1

[21] = biological target: Gal(b1-4)GlcNAc(b1-3)Gal(b1-3)GalNAc
Method in brief: as §1

[22] = biological target: Gal(b1-4)GlcNAc(b1-3)Gal(b1-4)GlcNAc(b1-2)Man(a1-3)[Gal(b1-4)GlcNAc(b1-3)Gal(b1-4)GlcNAc(b1-2)Man(a1-6)]Man(b1-4)GlcNAc(b1-4)[Fuc(a1-6)]GlcNAc
Method in brief: as §1

[23] = biological target: Gal(b1-4)GlcNAc(b1-3)Gal(b1-4)GlcNAc(b1-2)[Gal(b1-4)GlcNAc(b1-3)Gal(b1-4)GlcNAc(b1-6)]Man(a1-6)[Gal(b1-4)GlcNAc(b1-3)Gal(b1-4)GlcNAc(b1-2)Man(a1-3)]Man(b1-4)GlcNAc(b1-4)GlcNAc
Method in brief: as §1

[24] = biological target: Gal(b1-4)GlcNAc(b1-3)Gal(b1-4)GlcNAc(b1-3)Gal(b1-4)GlcNAc(b1-2)[Gal(b1-4)GlcNAc(b1-3)Gal(b1-4)GlcNAc(b1-3)Gal(b1-4)GlcNAc(b1-6)]Man(a1-6)[Gal(b1-4)GlcNAc(b1-3)Gal(b1-4)GlcNAc(b1-3)Gal(b1-4)GlcNAc(b1-2)Man(a1-3)]Man(b1-4)GlcNAc(b1-4)[Fuc(a1-6)]GlcNAc
Method in brief: as §1

[25] = biological target: Gal(b1-4)GlcNAc(b1-3)Gal(b1-4)GlcNAc(b1-3)Gal(b1-4)GlcNAc(b1-3)Gal(b1-4)GlcNAc(b1-2)[Gal(b1-4)GlcNAc(b1-3)Gal(b1-4)GlcNAc(b1-3)Gal(b1-4)GlcNAc(b1-3)Gal(b1-4)GlcNAc(b1-6)]Man(a1-6)[Gal(b1-4)GlcNAc(b1-3)Gal(b1-4)GlcNAc(b1-3)Gal(b1-4)GlcNAc(b1-3)Gal(b1-4)GlcNAc(b1-2)Man(a1-3)]Man(b1-4)GlcNAc(b1-4)[Fuc(a1-6)]GlcNAc
Method in brief: as §1

[26] = biological target: Gal(b1-4)GlcNAc(b1-3)Gal(b1-4)GlcNAc(b1-3)Gal(b1-4)GlcNAc(b1-3)Gal(b1-4)GlcNAc(b1-3)Gal(b1-4)GlcNAc(b1-2)Man(a1-3)[Gal(b1-4)GlcNAc(b1-3)Gal(b1-4)GlcNAc(b1-3)Gal(b1-4)GlcNAc(b1-3)Gal(b1-4)GlcNAc(b1-3)Gal(b1-4)GlcNAc(b1-2)Man(a1-6)]Man(b1-4)GlcNAc(b1-4)GlcNAc
Method in brief: as §1

[27] = biological target: Gal(b1-4)GlcNAc(b1-3)Gal(b1-4)GlcNAc(b1-3)GalNAc
Method in brief: as §1

B1: Arath Fbox (Arabidopsis thaliana), NP_178341.1 (protein)
chain: EFTWGRKRRVKSESSPFDSFPEDCISYIISFTNPRDACVAATVSKTFESTVKSDIIWEKFLPADYESLIPPSRVFSSKKELYFSLCNDPVLFDDDKKSVWLEKASGKRCLMLSAMNLSIIWGDNPQYWQWIPIPESRFEKVAKLRDVCWFEIRGRTNTRVLSPRTRYSAYIVFKGVDKCYGFQNVAIEAAVGVVGQEPSRRLICFSEAIRRGRRNVVKPKQREDGWMEIELGEFFNDGGIMDNDEIEMSALETKQLNRKCGLIIQGIEIRPAKILAAAAASFLEQKLISEEDLNSAVDHHHHHH
[1]
  glycan array binding signal (z-score): -0.513
[2]
  glycan array binding signal (z-score): -0.123
[3]
  glycan array binding signal (z-score): -0.599
[4]
  glycan array binding signal (z-score): 0.005
[5]
  glycan array binding signal (z-score): 0.025
[6]
  glycan array binding signal (z-score): 0.262
[7]
  glycan array binding signal (z-score): -0.626
[8]
  glycan array binding signal (z-score): -0.433
[9]
  glycan array binding signal (z-score): -0.64
[10]
  glycan array binding signal (z-score): -0.711
[11]
  glycan array binding signal (z-score): 12
[12]
  glycan array binding signal (z-score): 3.32
[13]
  glycan array binding signal (z-score): 0.161
[14]
  glycan array binding signal (z-score): 0.198
[15]
  glycan array binding signal (z-score): 0.001
[16]
  glycan array binding signal (z-score): 3.36
[17]
  glycan array binding signal (z-score): -0.717
[18]
  glycan array binding signal (z-score): 2.33
[19]
  glycan array binding signal (z-score): -0.673
[20]
  glycan array binding signal (z-score): -0.348
[21]
  glycan array binding signal (z-score): -0.431
[22]
  glycan array binding signal (z-score): 3.33
[23]
  glycan array binding signal (z-score): 2.73
[24]
  glycan array binding signal (z-score): 2.13
[25]
  glycan array binding signal (z-score): 2.36
[26]
  glycan array binding signal (z-score): 2.6
[27]
  glycan array binding signal (z-score): 0.46
